Laboratory results taken from PubChem BioAssay (EPA / NIEHS).
Inconclusive results are not listed. Activity calls are given as the source filed them. The calls were made as follows: active = hit-call score of the fitted dose curve at least 0.9, where 1 is the maximum; inconclusive = response in the unintended direction; inactive = score below 0.9.

What follows are compounds tested against Cellular tumor antigen p53 (Homo sapiens) (UniProt P04637) (assay: TOX21_p53_BLA_p4_ratio: Tox21 HCT-116 p53 Agonism Beta-lactamase Assay, Ratio, Phase 4 (AID 2283601)).
Chain of Cellular tumor antigen p53 (Homo sapiens) (P04637 whole entry, looked up): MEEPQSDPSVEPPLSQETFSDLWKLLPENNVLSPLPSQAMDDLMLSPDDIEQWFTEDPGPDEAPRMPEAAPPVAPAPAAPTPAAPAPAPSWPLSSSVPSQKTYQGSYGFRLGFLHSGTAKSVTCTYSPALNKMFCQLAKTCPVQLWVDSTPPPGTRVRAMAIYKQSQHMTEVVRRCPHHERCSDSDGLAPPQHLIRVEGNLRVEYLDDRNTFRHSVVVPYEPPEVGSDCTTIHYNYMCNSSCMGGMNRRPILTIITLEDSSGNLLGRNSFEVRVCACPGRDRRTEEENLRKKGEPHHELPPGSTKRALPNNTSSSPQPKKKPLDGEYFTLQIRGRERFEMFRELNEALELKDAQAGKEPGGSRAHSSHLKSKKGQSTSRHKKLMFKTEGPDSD
Summary of the method: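 HCT-116 p53 beta-lactamase reporter cells (4000/well) preincubated 5 h, then compound (217-fold dilution of DMSO stock) for 16 h at 37C. CCF4-AM substrate added 2 h at room temperature; 460/530 nm emission ratio fitted upward versus DMSO.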
With COC(=O)[C@H]1[C@H]2C[C@@H]3c4[nH]c5cc(OC)ccc5c4CCN3C[C@H]2C[C@@H](OC(=O)/C=C/c2cc(OC)c(OC)c(OC)c2)[C@@H]1OC the outcome was “inactive”. Cn1c(=O)c2[nH]c(Br)nc2n(C)c1=O was tested, and the outcome was “inactive”. With COC(=O)C1=C(C)NC(C)=C(C(=O)O[C@@H]2CCCN(Cc3ccccc3)C2)[C@@H]1c1cccc([N+](=O)[O-])c1 the outcome was “inactive”. CC1(C)C(O)C(C)(C)C1O (configuration not stated) was tested, and the outcome was “inactive”. In the case of COC(=O)C1CC(=O)C(C(=O)OC)CC1=O (configuration not stated), the outcome is reported as “inactive”. In the case of CC(C)(C)OC=O, the outcome is reported as “inactive”. In the case of CNCCS(=O)(=O)O, the outcome is reported as “inactive”. COc1ccc(C(=O)Nc2ccccc2)cc1[N+](=O)[O-] was tested, and the outcome was “inactive”. In the case of O=C(OOC(=O)c1ccccc1)c1ccccc1, the outcome is reported as “inactive”. With COc1cc(OC)c(C(=O)CCCN2CCCC2)c(OC)c1 the outcome was “inactive”. For Cc1[nH]cnc1CN1CCc2c(c3ccccc3n2C)C1=O, the outcome was “inactive”. With CC1(C)CCC(NC(=O)[C@@H](N)CCC(=O)O)CC1 the outcome was “inactive”. In the case of CCN[C@@H]1C[C@H](N)[C@@H](OC2OC(CN)=CCC2N)[C@H](O)[C@H]1O[C@H]1OC[C@](C)(O)[C@H](NC)[C@H]1O (some centres not stated), the outcome is reported as “inactive”. Nc1ccc2ccccc2c1S(=O)(=O)O was tested, and the outcome was “inactive”. With Cc1cc(C)c(NC(=O)CN(CC(=O)O)CC(=O)O)c(C)c1Br the outcome was “inactive”. With CC(C)CCC[C@@H](C)[C@H]1CC[C@H]2[C@@H]3CC=C4C[C@@H](O)CC[C@]4(C)[C@H]3CC[C@]12C the outcome was “inactive”. CCC(=O)OCC(=O)[C@@]1(OC(=O)CC)[C@H](C)C[C@H]2[C@H]3[C@H]([C@@H](O)C[C@@]21C)[C@@]1(C)C=CC(=O)C=C1C[C@H]3Cl was tested, and the outcome was “inactive”.
